Only some compounds are listed: those with a hit (about 11% of all), similar ones and a draw of the others.
hNpr1 antagonist – human Npr1 receptor antagonism. P16066. HEK293 hNpr1 GloSensor cGMP, ANP-stimulated luminescence. Potency, µM (series often up to 46.3 µM), inactives show top-dose activity change, negative = inhibition, usual class: inhibitors. 76,000 tested, 1.6% active. AID 1347048; calls by dose curve; note: nearly all actives have a fitted effect of over 60% in size
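HEK293 cells stably expressing human Npr1 and cGMP GloSensor pGS-40F, loaded 2 h with 2% GloSensor reagent, given compound 30 min at room temperature. Luminescence read before and 20 min after 0.1 nM hNppA.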
3T3 cytotox – kills NIH 3T3 cells | NIH 3T3 viability, CellTiter-Glo ATP luminescence, 48-72 h | Potency, µM (titrated, usually from 96.7 µM), for the others: at the top dose activity change, negative = cytotoxicity, actives largely listed as inhibitors | 94,000 tested, 4.3% active; note: nearly all actives have a fitted effect of over 55% in size
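Cytotoxicity was measured by CellTiter-Glo ATP luminescence after 48 or 72 h compound exposure at 37 °C. Mouse NIH 3T3 fibroblasts were seeded at 400 cells/well and dosed by 23 nL pin transfer.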
HEK cytotox – kills HEK 293 cells; HEK 293 viability, ATP luminescence (CellTiter-Glo), 48-72 h; Potency, µM (titrated, usually from 115 µM), inactives show at the highest dose activity change, negative = cytotoxicity, most hits filed as inhibitors; 94,000 tested, 6.6% active; note: nearly all actives have a fitted effect of over 60% in size
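Viability of HEK 293 cells, plated at 250 cells/well, was judged by cellular ATP after compound treatment for 48 or 72 hr. Luminescence was imaged 10 min after CellTiter-Glo addition at room temperature.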
FLuc inh – inhibitors of firefly (Photinus pyralis) luciferase; 76,000 tested, 2.5% active; P08659; purified P. pyralis luciferase, luminescence, biochemical; Potency, µM (series often up to 115 µM), most hits filed as inhibitors; AID 1347043; note: nearly all actives have a fitted effect of over 65% in size
Target sequence (P08659 whole entry, looked up): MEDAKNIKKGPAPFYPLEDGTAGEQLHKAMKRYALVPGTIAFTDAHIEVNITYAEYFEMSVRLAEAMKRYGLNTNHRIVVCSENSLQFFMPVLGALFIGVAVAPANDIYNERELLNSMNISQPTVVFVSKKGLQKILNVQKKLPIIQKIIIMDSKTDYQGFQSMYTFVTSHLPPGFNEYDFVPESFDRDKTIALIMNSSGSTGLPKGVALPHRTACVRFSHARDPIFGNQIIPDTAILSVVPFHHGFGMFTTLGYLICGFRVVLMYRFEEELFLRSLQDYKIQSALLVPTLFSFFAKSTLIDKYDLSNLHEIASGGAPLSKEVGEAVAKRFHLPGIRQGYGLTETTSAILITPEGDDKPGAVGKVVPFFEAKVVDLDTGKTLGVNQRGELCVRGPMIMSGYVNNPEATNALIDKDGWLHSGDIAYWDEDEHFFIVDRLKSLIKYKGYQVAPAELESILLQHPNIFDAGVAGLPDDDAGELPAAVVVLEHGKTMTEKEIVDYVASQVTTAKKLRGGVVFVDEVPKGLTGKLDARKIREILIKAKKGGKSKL
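Luminescence read by CCD imaging after purified firefly luciferase (10nM final) was added to substrate buffer holding 10uM D-luciferin and 10uM ATP, pH 7.5, pre-dosed with compound.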
Active calls of the source: *; i = inactive; ? = inconclusive; · = not tested or not shown; [ ] = dose if it differs, or a comment. Unless noted, calls come from the whole dose curve; as a rule, active = well fitted curve in the direction sought with a large enough effect; inconclusive = small, poorly fitted or top-dose-only effect, or another doubt; inactive = no such curve, though single readings can be large; an effect the other way counts as inactive or inconclusive. % is set by controls: 0 for no effect and ±100 for the full control effect; potency is the fitted concentration of half-maximal effect.

SMILES	hNpr1 antagonist	3T3 cytotox	HEK cytotox	FLuc inh
Cc1cnc(CCNC(=O)CC(C)C)n1Cc1ccc(F)cc1	3%	0%	i	i
CN(C)c1nccnc1OC1CCN(C(=O)CCCc2ccccc2)C1 (stereo not drawn)	1%	-11%	79µM*	?
O=C(NCCCc1ccccc1)c1cc(-c2ccccc2)c2nncn2n1	·	?	45µM*	·
O=C(NC1CCCN(c2cc(-c3ccc(F)cc3)[nH]n2)C1)c1cccc(Br)c1 (stereo not drawn)	-26%	?	32µM*	i
COc1ccc2nc(C[C@@H]3C[C@@H](C(C)C)[C@H](CN)C=C3C)[nH]c2c1	1%[70.6 µM]	71µM*	?	i
COc1ccccc1CNC[C@H]1O[C@H](Cc2cc(-c3ccccc3)on2)CC[C@@H]1O	-13%[70.6 µM]	89µM*	?	i
CNC(=O)CCn1ncc2cc(OCc3ccccc3-c3cc(F)ccc3OC(C)C)ccc21	-1%	?	?	i
C#CCNC(=O)C1CCCN1Cc1cccc(-c2ccc(C)c(Cl)c2)c1 (stereo not drawn)	·	40µM*	40µM*	·
Cc1noc(C)c1C(=O)N1Cc2ccccc2CC2(CCN(CC3CCNCC3)CC2)C1	·	4%	0%	·
CNC(=O)[C@H]1C[C@]2(CCCCN(C)C2=O)N(C(=O)Cc2cccs2)[C@H]1c1ccccc1	·	?	5%	·
Cc1cc(C)n(Cc2ccc(C(=O)N3CC[C@@H](n4c(=O)n(C)c5cccnc54)C3)o2)n1	·	?	-15%	·
O=C(c1ccco1)N1CCC2(CC1)NCCc1c2[nH]c2ccccc12	6%	-6%	?	i
O=C(NC1CCCCC1)O[C@@H]1CO[C@H]2[C@@H]1OC[C@@H]2n1nnnc1Sc1ccccc1	-11%[70.6 µM]	?	100µM*	i
COc1ccc(-c2nnc3ccc(N(C)Cc4ccccc4)nn23)nc1	-7%[70.6 µM]	?	?	i
CC(=O)Nc1cc(-c2cccnc2)nn1-c1ccccc1	·	-4%[138 µM]	-1%[172 µM]	·
O=C(Nc1cccc(Cl)c1)c1ccc2nnc(-c3ccc(Cl)cc3)n2c1	·	45µM*	40µM*	·
CN(C)C(=O)NCCNC(=O)c1cccc(-c2ncccc2C#N)c1	·	-12%	i	·
Cc1noc(-c2ccc(OC3CN(C(=O)Nc4ccccc4)C3)cc2)n1	13µM*	-47%	?	?
Cc1ccc(-n2nc(C)c([C@@H]3C=C[C@@H](NS(=O)(=O)c4cccs4)C3)c2C)cc1Cl	?	35µM*	45µM*	?
CN1C(=O)C2(CCN(Cc3ccnn3C)C2)c2ccccc21 (stereo not drawn)	13%[70.6 µM]	-21%[138 µM]	-15%[172 µM]	i
O=C1c2c(nc(COc3cccc(C(F)(F)F)c3)n2Cc2ccccc2)NCCN1CC1CC1	-8%	35µM*	50µM*	i
Cc1ccc(S(=O)(=O)N2CC(c3nc(-c4ccncc4)no3)C2)cc1	-22%	-18%	?	i
Cc1cc(CN2CCC3(C2)C(=O)N(Cc2ccccc2)c2ccccc23)no1 (stereo not drawn)	11%	?	50µM*	i
COc1ccccc1-c1cc(C(=O)NC2CCOCC2)c2cnn(C)c2n1	·	-6%	i	·
COc1ccc(Nc2cnc3ccc(-c4ccc(OC)nc4)nn23)cn1	2%[70.6 µM]	?	?	i
SMILES	hNpr1 antagonist	3T3 cytotox	HEK cytotox	FLuc inh
CN1CCCN(C(=O)C2CCCC2)c2ccccc21	-5%	?	89µM*	i
O=C(O)CCn1ncc2cc(OCC3CCN(C(=O)COc4ccccc4)CC3)ccc21	1%[70.6 µM]	28µM*	4%[172 µM]	i
Cc1ccc(NC(=O)N2CC[C@@H]3C(=O)NCCCCCCN(Cc4ccncc4)[C@@H]3C2)cc1C	-3%	?	?	i
O=S(=O)(c1ccc(C(F)(F)F)cc1)N1CCC(C2CCNC2)CC1 (stereo not drawn)	0%	?	79µM*	i
O=C(Cc1n[nH]c(=O)c2ccccc12)NC1CCCc2c1[nH]c1c(Cl)cccc21 (stereo not drawn)	-27%	?	-115%	i
O=C1CC(c2noc(Cc3ccc(F)cc3)n2)CN1c1ccc(F)c(Cl)c1 (stereo not drawn)	-1%	18µM*	22µM*	i
Cc1ccc(-c2noc([C@@H]3Cc4nc[nH]c4CN3Cc3ccc(F)cc3)n2)cc1	?	35µM*	89µM*	50µM*
O=C(NC1CCCC1)NC1CCCN(c2ccc3nnc(-c4ccccc4)n3n2)C1 (stereo not drawn)	·	-18%	-16%	·
COc1ccc(-c2cc(C[C@H]3CNCC[C@H]3CC(=O)NCc3ccccc3OC)no2)cc1	-6%	71µM*	?	i
COc1cccc(-c2ccc(C(=O)N3CCC(NC(=O)Cc4cccc(Cl)c4)CC3)cc2)c1	·	?	25µM*	·
CC(=O)Nc1ccc(S(=O)(=O)N[C@H]2CO[C@H]3[C@@H]2OC[C@@H]3Nc2nccc(C(C)(C)C)n2)cc1	16µM*	?	?	?
CC(=O)NC1CCCN(c2ccc3nnc(C4CC4)n3n2)C1 (stereo not drawn)	·	-21%[138 µM]	-11%[172 µM]	·
COc1ccc(-c2cc(NCCO)nc3[nH]ccc23)cc1C(F)(F)F	-16%	40µM*	40µM*	i
COCC(=O)N1CCN(C(=O)c2nc3cccnc3n(CCc3ccccc3)c2=O)CC1	·	-7%	1%	·
CCc1nc2c(c(-c3ccc(O)cc3)n1)CN(C(=O)Cc1ccc(F)cc1)CC2	·	?	-2%	·
O=C(c1ccc(=O)[nH]c1)N1CCCC(CCc2cccc(C(F)(F)F)c2)C1 (stereo not drawn)	-6%	?	?	i
O=C(c1ccccc1)N1CCCN(c2ccc3nnc(C4CC4)n3n2)CC1	·	-14%	-1%	·
CN(C)[S+](=O)([O-])c1ccc2c(c1)OCCN(Cc1cc(F)ccc1F)C2	-4%[70.6 µM]	?	?	i
CNC(=O)c1cccc(-c2cnc(Nc3ccncc3)c3c2CCO3)c1	3%[70.6 µM]	?	?	i
CC(C)(C)C(=O)N1CCN(c2ccnc3ccnn23)CC1	·	0%[138 µM]	2%[172 µM]	·
Cc1nc(-c2ccc(F)cc2)n(CC(=O)NCc2ccc3c(c2)OCO3)c(=O)c1CCO	-5%	?	-17%	i
CN(C)Cc1cc(C[C@@H]2C[C@H](N(Cc3ccco3)Cc3ccco3)C2(C)C)no1	-4%[70.6 µM]	79µM*	71µM*	i
CC1=C[C@@H](CNC2CCN(C)CC2)[C@H](C(C)C)C[C@H]1Cc1nc2ccc(F)cc2[nH]1	-4%[70.6 µM]	?	71µM*	i
O=C(c1ccc(F)cc1)N1CCC(C(=O)N2CCC(N3CCOCC3=O)CC2)CC1	·	-10%	-1%	·
Fc1ccc2nc([C@H]3CCN(Cc4cccs4)C3)[nH]c2c1	?	?	71µM*	40µM*
OC[C@@H]1CN(Cc2ccoc2)C[C@H]1c1nc(-c2ccncc2)no1	2%	-18%	?	?
Cc1nc(-c2ccc(Cl)cc2)n(Cc2ccc(F)cc2)c(=O)c1CCO	-6%	?	20µM*	i
COc1ccc(O)c(CN2CCC(CO)(Cc3ccccc3Cl)CC2)c1	-12%	?	?	i
CN1CCC(N2CCC(O)(c3csc(CN4CCc5ccccc5C4)n3)CC2)CC1	4%[70.6 µM]	56µM*	40µM*	i
